According to PubChem BioAssay (EPA / NIEHS):
Records with an inconclusive call do not appear. Some compounds were tested as several samples or in several runs, with calls that do not always agree. Calls of active or inactive are those of the source. How the source made its calls, unless noted: active means hit-call score of the fitted dose curve at least 0.9, where 1 is the maximum; inactive means score below 0.9.

Legend:
[1] = read-out: Monocyte Chemoattractant Protein-1 (MCP1), CCL2 (gene 6347); assay: BSK_LPS_MCP1: BioMAP Diversity Plus: LPS Assay for Monocyte Chemoattractant Protein-1 (MCP1) Biomarker Activity (AID 2283081); details: primary human HUVEC with PBMC; actives raise or lower the signal;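 on AC50: secreted MCP-1 protein quantified by ELISA in culture supernatant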
Outline: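 Human umbilical vein endothelial cells co-cultured with PBMC, LPS-stimulated; secreted MCP-1 measured by ELISA 24 h after compound addition. Bidirectional curve fitting against DMSO baseline; SRB total-protein staining in parallel cultures for cytotoxicity.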

[2] = read-out: Macrophage colony-stimulating factor (MCSF), CSF1 (gene 1435); assay: BSK_LPS_MCSF: BioMAP Diversity Plus: LPS Assay for Macrophage colony-stimulating factor (MCSF) Biomarker Activity (AID 2283083); details: primary human HUVEC with PBMC; actives raise or lower the signal
Outline: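 HUVEC–PBMC co-culture, M-CSF measured by ELISA 24 h after chemical dosing. Fitted in both directions relative to DMSO as negative control; overt cytotoxicity assessed by SRB total-protein staining in parallel cultures.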

[3] = read-out: Tissue Factor, F3 (gene 2152); assay: BSK_LPS_TissueFactor: BioMAP Diversity Plus: LPS Assay for Tissue Factor Biomarker Activity (AID 2283084); details: primary human HUVEC with PBMC; actives raise or lower the signal
Outline: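 Human umbilical vein endothelial cells co-cultured with PBMC were dosed with compound. Cell-surface CD142 was measured by ELISA 24 h later. Activity was fitted bidirectionally against DMSO, with SRB total-protein staining in parallel cultures for cytotoxicity.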

[4] = read-out: Tumor necrosis factor (Homo sapiens) (UniProt P01375); assay: BSK_LPS_TNFa: BioMAP Diversity Plus: LPS Assay for Tumour Necrosis Factor alpha (TNFa) Biomarker Activity (AID 2283085); details: primary human HUVEC with PBMC; actives raise or lower the signal;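 on AC50: TNFa protein level quantified by ELISA in the co-culture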
Outline: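 ELISA-based TNFa endpoint in a human endothelial–PBMC co-culture sampled 24 h post-exposure. Curves were fitted in both directions using DMSO as baseline of activity.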

[5] = read-out: Vascular cell adhesion molecule 1 (VCAM1), VCAM1 (gene 7412); assay: BSK_LPS_VCAM1: BioMAP Diversity Plus: LPS Assay for Vascular cell adhesion molecule 1 (VCAM1) Biomarker Activity (AID 2283086); details: primary human HUVEC with PBMC; actives raise or lower the signal
Outline: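 Measured by ELISA: VCAM-1 in LPS-activated HUVEC/PBMC co-cultures 24 h after treatment. Values reflect bidirectional fitting with DMSO as baseline.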

CD38, CD38 (gene 952) = assay: BSK_SAg_CD38: BioMAP Diversity Plus: SAg Assay for CD38 Biomarker Activity (AID 2283087); details: primary human HUVEC with PBMC; actives raise or lower the signal
Outline: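 Measures CD38 on a human endothelial/PBMC co-culture driven by SEB and TSST-1, 24 h after compound exposure, using ELISA with fluorescence detection; DMSO defines baseline for bidirectional curve fitting.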

CD40, CD40 (gene 958) = assay: BSK_SAg_CD40: BioMAP Diversity Plus: SAg Assay for CD40 Biomarker Activity (AID 2283088); details: primary human HUVEC with PBMC; actives raise or lower the signal
Outline: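 HUVEC plus PBMC co-culture, superantigen-activated, with CD40 read by ELISA 24 h after dosing. Curves fitted in both directions against DMSO. Overt cytotoxicity checked by parallel SRB total-protein staining.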

CD69, CD69 (gene 969) = assay: BSK_SAg_CD69: BioMAP Diversity Plus: SAg Assay for CD69 Biomarker Activity (AID 2283089); details: primary human HUVEC with PBMC; actives raise or lower the signal;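 on AC50: cell surface CD69 protein quantified by ELISA with fluorescence detection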
Outline: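 ELISA, fluorescence read-out: CD69 on human umbilical vein endothelial cell + PBMC co-culture, 24 h post-dosing. Gain or loss of signal fitted bidirectionally against DMSO baseline.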

[6] = read-out: Monocyte Chemoattractant Protein-1 (MCP1), CCL2 (gene 6347); assay: BSK_SAg_MCP1: BioMAP Diversity Plus: SAg Assay for Monocyte Chemoattractant Protein-1 (MCP1) Biomarker Activity (AID 2283090); details: primary human HUVEC with PBMC; actives raise or lower the signal
Outline: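 Values derive from bidirectional fitting of ELISA-measured MCP1 against DMSO controls. Readings were taken 24 h after dosing human vascular endothelial cells co-cultured with peripheral blood mononuclear cells under superantigen stimulation.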

[7] = read-out: E-selectin (Homo sapiens) (UniProt P16581); assay: BSK_SAg_Eselectin: BioMAP Diversity Plus: SAg Assay for Eselectin Biomarker Activity (AID 2283091); details: primary human HUVEC with PBMC; actives raise or lower the signal
Outline: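 Human umbilical vein endothelial cells co-cultured with peripheral blood mononuclear cells, SAg system. E-selectin is measured by ELISA 24 h after dosing and fitted bidirectionally against DMSO. Cytotoxicity is checked by SRB staining of parallel cultures.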

[8] = read-out: Monokine induced gamma interferon (MIG), CXCL9 (gene 4283); assay: BSK_SAg_MIG: BioMAP Diversity Plus: SAg Assay for Monokine induced gamma interferon (MIG) Biomarker Activity (AID 2283092); details: primary human HUVEC with PBMC; actives raise or lower the signal
Outline: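 ELISA readout of MIG/CXCL9; primary human umbilical vein endothelial cells co-cultured with peripheral blood mononuclear cells; 24 h post-dose; gain/loss fit vs DMSO baseline.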

[9] = BSK_SAg_PBMCCytotoxicity: PBMC Cytotoxicity Assessment in the BioMAP Diversity Plus: SAg Assay (AID 2283093); details: primary human HUVEC with PBMC;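 further: fitted both ways against DMSO so a hit may be loss or gain of signal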;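 on AC50: PBMC superantigen activated with SEB plus TSST-1 one hour after compound addition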
Outline: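 PBMC viability by Alamar Blue reduction, fluorescence read at 546/580 nm after 6 h dye exposure. Cells were dosed 1 h before SEB plus TSST-1 activation (20 ng/mL final each), then held 90 h; endothelial/PBMC human co-culture.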

[10] = read-out: Interleukin-8 (IL8), CXCL8 (gene 3576); assay: BSK_SAg_IL8: BioMAP Diversity Plus: SAg Assay for Interleukin-8 (IL8) Biomarker Activity (AID 2283094); details: primary human HUVEC with PBMC; actives raise or lower the signal
Outline: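 Primary human endothelial cells with PBMC, exposed 24 h; IL-8 determined by ELISA, analysed bidirectionally relative to DMSO.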

[11] = BSK_SAg_SRB: Viability Assessment in the BioMAP Diversity Plus: SAg Assay (AID 2283096); details: primary human HUVEC with PBMC;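 further: cells read one day after compound addition; hits may be either gain or loss of signal compared with DMSO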
Outline: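 Compounds were added to a human vascular co-culture of umbilical vein endothelium and PBMC. After 24 h, parallel cultures were fixed with 10% TCA, stained with 0.1% sulforhodamine B and read at 560 nm. Gain or loss of signal was fitted relative to DMSO.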

[12] = BSK_SAg_Proliferation: Cell Proliferation Assessment in the BioMAP Diversity Plus: SAg Assay (AID 2283095); details: primary human HUVEC with PBMC;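 further: relative cell number as total protein by SRB absorbance in sub-confluent culture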
Outline: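 A human primary co-culture of umbilical vein endothelium and blood mononuclear cells receives compound; relative cell number is quantified at 96 h by SRB staining and 560 nm absorbance, with DMSO-referenced bidirectional curve fitting.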

[13] = target: human CYP2A6, CYP2A6 (gene 1548) (UniProt P11509); assay: NVS_ADME_hCYP2A6: NovaScreen (NVS) CYP450-related Enzyme Activity (ADME) Assay for human CYP2A6 (AID 2283099; active means hit-call score of the fitted dose curve at least 0.9, where 1 is the maximum)
Sequence of human CYP2A6, CYP2A6 (gene 1548) (P11509 whole entry, looked up): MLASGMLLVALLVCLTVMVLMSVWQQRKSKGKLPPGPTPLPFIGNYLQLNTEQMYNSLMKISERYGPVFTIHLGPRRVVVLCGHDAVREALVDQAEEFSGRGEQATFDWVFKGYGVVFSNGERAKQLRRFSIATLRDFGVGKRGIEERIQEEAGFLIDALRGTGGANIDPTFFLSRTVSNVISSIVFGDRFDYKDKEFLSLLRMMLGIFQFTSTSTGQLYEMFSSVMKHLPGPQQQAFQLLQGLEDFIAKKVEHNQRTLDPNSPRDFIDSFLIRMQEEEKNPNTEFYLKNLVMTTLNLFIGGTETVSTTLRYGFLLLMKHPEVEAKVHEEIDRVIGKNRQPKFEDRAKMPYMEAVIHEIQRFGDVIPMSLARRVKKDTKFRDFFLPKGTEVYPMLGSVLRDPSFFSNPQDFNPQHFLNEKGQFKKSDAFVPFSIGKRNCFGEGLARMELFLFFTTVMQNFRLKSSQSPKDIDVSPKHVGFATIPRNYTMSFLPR
Outline: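 Recombinant human CYP2A6 expressed in insect cells, cell-free; fluorogenic substrate turnover read by fluorescence intensity 0.5 h after dosing. Primary screen 10 uM in duplicate, then concentration-response up to 20 uM; acetonitrile as negative control.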

[14] = target: human CYP2B6, CYP2B6 (gene 1555) (UniProt P20813); assay: NVS_ADME_hCYP2B6: NovaScreen (NVS) CYP450-related Enzyme Activity (ADME) Assay for human CYP2B6 (AID 2283101; active means hit-call score of the fitted dose curve at least 0.9, where 1 is the maximum)
Sequence of human CYP2B6, CYP2B6 (gene 1555) (P20813 whole entry, looked up): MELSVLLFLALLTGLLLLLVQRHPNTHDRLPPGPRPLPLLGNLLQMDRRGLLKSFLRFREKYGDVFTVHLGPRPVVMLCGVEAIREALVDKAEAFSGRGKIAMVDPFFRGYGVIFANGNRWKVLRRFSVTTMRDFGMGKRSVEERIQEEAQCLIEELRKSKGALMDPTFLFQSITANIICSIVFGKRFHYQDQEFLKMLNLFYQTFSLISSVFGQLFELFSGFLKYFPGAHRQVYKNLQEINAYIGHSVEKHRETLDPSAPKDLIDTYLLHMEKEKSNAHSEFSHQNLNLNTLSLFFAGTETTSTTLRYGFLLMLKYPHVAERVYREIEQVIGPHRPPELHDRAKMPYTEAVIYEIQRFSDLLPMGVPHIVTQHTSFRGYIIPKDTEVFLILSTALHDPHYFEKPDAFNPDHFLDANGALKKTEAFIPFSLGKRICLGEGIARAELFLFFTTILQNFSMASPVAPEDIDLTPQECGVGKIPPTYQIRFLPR
Outline: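 Fluorescence-based enzyme activity of recombinant human CYP2B6, measured 1 h post-dose against acetonitrile vehicle baseline. Screened at a single concentration of 10 uM in duplicate before concentration-response follow-up.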

[15] = target: human CYP1A2, CYP1A2 (gene 1544) (UniProt P05177); assay: NVS_ADME_hCYP1A2: NovaScreen (NVS) CYP450-related Enzyme Activity (ADME) Assay for human CYP1A2 (AID 2283102; active means hit-call score of the fitted dose curve at least 0.9, where 1 is the maximum;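 further: potency for inhibition since loss of fluorescence marks reduced CYP1A2 activity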)
Sequence of human CYP1A2, CYP1A2 (gene 1544) (P05177 whole entry, looked up): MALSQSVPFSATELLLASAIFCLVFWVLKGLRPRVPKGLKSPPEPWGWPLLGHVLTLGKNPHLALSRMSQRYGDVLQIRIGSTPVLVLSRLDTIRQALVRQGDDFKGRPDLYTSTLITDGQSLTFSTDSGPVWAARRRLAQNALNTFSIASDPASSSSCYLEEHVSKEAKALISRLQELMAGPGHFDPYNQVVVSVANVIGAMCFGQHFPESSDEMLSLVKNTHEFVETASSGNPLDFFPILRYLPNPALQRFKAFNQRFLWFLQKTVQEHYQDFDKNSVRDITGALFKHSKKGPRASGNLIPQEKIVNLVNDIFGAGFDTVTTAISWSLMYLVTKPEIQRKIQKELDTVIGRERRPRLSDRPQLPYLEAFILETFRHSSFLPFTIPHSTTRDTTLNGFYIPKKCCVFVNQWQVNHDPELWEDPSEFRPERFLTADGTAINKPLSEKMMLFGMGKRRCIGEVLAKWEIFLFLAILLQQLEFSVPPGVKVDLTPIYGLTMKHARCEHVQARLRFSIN
Outline: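 Recombinant human CYP1A2 from insect cells, cell-free, fluorogenic substrate; read 0.5 h after dosing with loss of fluorescence signal indicating inhibition. Primary screen in duplicate at 10 uM, acetonitrile as negative control.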

[16] = target: human CYP19A1, CYP19A1 (gene 1588) (UniProt P11511); assay: NVS_ADME_hCYP19A1: NovaScreen (NVS) CYP450-related Enzyme Activity (ADME) Assay for human CYP19A1 (AID 2283098; active means hit-call score of the fitted dose curve at least 0.9, where 1 is the maximum;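 on AC50: potency for inhibitors seen as loss of fluorescent enzyme signal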)
Sequence of human CYP19A1, CYP19A1 (gene 1588) (P11511 whole entry, looked up): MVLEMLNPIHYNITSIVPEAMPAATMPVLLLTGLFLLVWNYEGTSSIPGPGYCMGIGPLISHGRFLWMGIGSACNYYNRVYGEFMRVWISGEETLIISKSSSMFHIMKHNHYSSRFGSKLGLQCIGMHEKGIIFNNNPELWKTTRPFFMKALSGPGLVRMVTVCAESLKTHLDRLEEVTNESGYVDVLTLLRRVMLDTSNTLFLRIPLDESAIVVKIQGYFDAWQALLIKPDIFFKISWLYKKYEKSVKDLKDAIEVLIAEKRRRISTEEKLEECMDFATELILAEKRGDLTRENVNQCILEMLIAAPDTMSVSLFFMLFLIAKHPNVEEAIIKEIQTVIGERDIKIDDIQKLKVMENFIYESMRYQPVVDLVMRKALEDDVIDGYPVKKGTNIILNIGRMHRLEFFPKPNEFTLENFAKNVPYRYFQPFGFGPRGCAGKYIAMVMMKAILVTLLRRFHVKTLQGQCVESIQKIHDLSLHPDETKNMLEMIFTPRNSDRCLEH
Outline: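 Fluorescence intensity read-out; activity taken as signal loss relative to acetonitrile vehicle. Extracted enzyme, specific substrate, no cells, 0.5 h exposure. Duplicate single-point screen at 10 uM, then concentration–response follow-up for actives.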

Measured: AC50

Sequence of E-selectin (Homo sapiens) (P16581 whole entry, looked up): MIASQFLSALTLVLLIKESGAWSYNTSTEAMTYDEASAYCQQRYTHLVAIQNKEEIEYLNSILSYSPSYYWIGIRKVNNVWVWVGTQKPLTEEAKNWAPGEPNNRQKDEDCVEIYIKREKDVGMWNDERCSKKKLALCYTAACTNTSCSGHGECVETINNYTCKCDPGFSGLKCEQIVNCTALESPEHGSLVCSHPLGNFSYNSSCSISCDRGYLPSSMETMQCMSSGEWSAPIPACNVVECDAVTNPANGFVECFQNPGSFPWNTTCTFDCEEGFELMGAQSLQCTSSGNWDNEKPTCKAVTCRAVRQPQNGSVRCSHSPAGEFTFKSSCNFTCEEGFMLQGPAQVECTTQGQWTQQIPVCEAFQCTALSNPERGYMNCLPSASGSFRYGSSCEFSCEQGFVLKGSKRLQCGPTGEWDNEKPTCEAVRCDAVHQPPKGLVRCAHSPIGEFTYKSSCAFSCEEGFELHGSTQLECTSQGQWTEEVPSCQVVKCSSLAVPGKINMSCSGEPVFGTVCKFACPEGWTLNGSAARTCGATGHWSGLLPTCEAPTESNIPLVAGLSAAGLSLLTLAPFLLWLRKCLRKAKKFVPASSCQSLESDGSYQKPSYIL
Sequence of Tumor necrosis factor (Homo sapiens) (P01375 whole entry, looked up): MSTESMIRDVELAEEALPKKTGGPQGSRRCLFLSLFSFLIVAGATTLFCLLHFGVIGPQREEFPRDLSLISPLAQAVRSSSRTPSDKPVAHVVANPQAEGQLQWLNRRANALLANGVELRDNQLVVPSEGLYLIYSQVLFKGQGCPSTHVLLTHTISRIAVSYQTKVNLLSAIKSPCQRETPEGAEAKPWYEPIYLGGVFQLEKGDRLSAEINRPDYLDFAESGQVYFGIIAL

NC(=O)c1nc(-c2cccc(-c3cc(F)ccc3OCC(F)(F)C(F)(F)F)c2)n[nH]1
active: [1] 33.6 µM | [2] 29.4 µM | [3] 33.4 µM | [4] 37.4 µM | [5] 35.3 µM | CD38, CD38 (gene 952) 29.5 µM | CD40, CD40 (gene 958) 26.9 µM | CD69, CD69 (gene 969) 26.2 µM | [6] 29 µM | [7] 19.3 µM | [8] 40.3 µM | [9] 35.7 µM | [10] 18.2 µM | [11] 32.7 µM

NCc1cccc(C2CCN(C(=O)c3ccc(C#Cc4ccccc4F)o3)CC2)c1
active: [1] 16.1 µM | [2] 26 µM | [4] 27.7 µM | [5] 24.6 µM | CD38, CD38 (gene 952) 17.4 µM | CD40, CD40 (gene 958) 15.3 µM | CD69, CD69 (gene 969) 22.1 µM | [6] 28 µM | [7] 23.8 µM | [8] 35.1 µM | [9] 11.9 µM | [10] 15.8 µM | [12] 7.97 µM | [11] 15.2 µM | [13] 17.9 µM | [14] 5.71 µM | [15] 6.43 µM

CCN(CC)C(=O)c1cc(S(=O)(=O)Cc2ccccc2)c(N2CCC(c3ccccc3)CC2)cc1N(CC)CCN(C)C
active: [1] 19.5 µM | [2] 11.8 µM | [4] 12.4 µM | [5] 11.5 µM | CD38, CD38 (gene 952) 9.58 µM | CD40, CD40 (gene 958) 10.4 µM | CD69, CD69 (gene 969) 9.82 µM | [6] 11.8 µM | [7] 11.4 µM | [8] 15.2 µM | [9] 6.84 µM | [10] 5.2 µM | [12] 5.1 µM | [11] 12.7 µM

Cc1cn([C@H]2C[C@H](N=[N+]=[N-])[C@@H](CO)O2)c(=O)[nH]c1=O
not listed: [3] | [13] | [14] | [15] | [16]
inactive: all other assays above

COc1cccc([C@H](O)C2CCN(CCc3ccc(F)cc3)CC2)c1OC
not listed: [3] | [13] | [14] | [15] | [16]
inactive: all other assays above

CCCCCCCCCC(=O)O
not listed: [3] | [12] | [13] | [14] | [15] | [16]
inactive: all other assays above

O=C1CCC(C2CCCCC2)CC1
inactive: [1] | [2] | [4] | [5] | CD38, CD38 (gene 952) | CD40, CD40 (gene 958) | CD69, CD69 (gene 969) | [6] | [7] | [8] | [9] | [10] | [11] | [16]
active: [16] 11.6 µM

CC(O)CC(C)(C)O (stereo not drawn)
not listed: [12] | [13] | [14] | [15] | [16]
inactive: all other assays above

CN(C[C@@H](CC[N+]12CCC(C3CCCCC3)(CC1)CC2)c1ccc(Cl)c(Cl)c1)C(=O)c1cc(C(F)(F)F)cc(C(F)(F)F)c1
active: [1] 23.4 µM | [2] 23.6 µM | [3] 25 µM | [4] 13.7 µM | [5] 31.3 µM | CD38, CD38 (gene 952) 13.3 µM | CD40, CD40 (gene 958) 20 µM | CD69, CD69 (gene 969) 21.9 µM | [6] 17.1 µM | [7] 13.3 µM | [8] 27.8 µM | [9] 9.71 µM | [10] 13.9 µM | [12] 5.2 µM | [11] 26.9 µM

CCCCCCCCCCCCO
active: [1] 34.8 µM | [2] 32.2 µM | [4] 29.7 µM | [5] 19.8 µM | CD38, CD38 (gene 952) 34.7 µM | CD40, CD40 (gene 958) 31.6 µM | CD69, CD69 (gene 969) 31 µM | [6] 30.4 µM | [7] 31.7 µM | [8] 36.3 µM | [9] 35.1 µM | [10] 19.8 µM | [11] 31.3 µM
